This is an account of results in PubChem BioAssay (NCATS).

For assay [1], the target named is ATP-dependent 6-phosphofructokinase (Trypanosoma brucei brucei) (UniProt O15648). Nature of the assay: qHTS Assay to Find Inhibitors of T. brucei phosphofructokinase: hit validation (AID 492961).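 Further: luminescence reports ADP formed as PFK phosphorylates fructose-6-phosphate with ATP; on the % scale 0 is the no-effect control and ±100 the full control effect.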 Put shortly: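 Compounds titrated; %activity normalized to 0x and 1x enzyme controls, curve-fitted. Readout: ADP-Glo luminescence after 45 min room-temperature reaction of 1.25 nM PFK, 0.1 mM ATP, 0.5 mM F6P, pH 8.0.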
Sequence of ATP-dependent 6-phosphofructokinase (Trypanosoma brucei brucei) (O15648 whole entry, looked up): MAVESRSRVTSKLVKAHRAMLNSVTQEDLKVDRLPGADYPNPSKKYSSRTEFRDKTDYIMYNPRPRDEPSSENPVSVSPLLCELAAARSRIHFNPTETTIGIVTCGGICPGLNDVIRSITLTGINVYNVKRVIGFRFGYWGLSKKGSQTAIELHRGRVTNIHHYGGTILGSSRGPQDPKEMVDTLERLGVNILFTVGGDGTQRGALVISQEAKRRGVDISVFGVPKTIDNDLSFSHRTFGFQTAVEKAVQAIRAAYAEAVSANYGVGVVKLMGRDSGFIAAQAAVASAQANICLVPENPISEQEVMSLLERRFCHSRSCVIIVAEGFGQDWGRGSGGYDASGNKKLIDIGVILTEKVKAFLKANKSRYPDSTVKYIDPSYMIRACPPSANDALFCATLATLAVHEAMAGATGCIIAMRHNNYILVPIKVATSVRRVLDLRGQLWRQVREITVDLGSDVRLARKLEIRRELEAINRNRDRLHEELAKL
Background: Quantitative high-throughput screening tests each substance at several concentrations.

A short description of assay [2]: qHTS profiling for inhibitors of Plasmodium falciparum proliferation (AID 504749). Further: nearly all actives have a fitted effect of over 60% in size. Further: potency means the concentration at half of the fitted maximal effect.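 On activity, negative = inhibition: 0% = DMSO vehicle and full inhibition = artemisinin control.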 Particulars: P. falciparum in erythrocytes, SYBR Green DNA, 72 h, at 28.7 µM (top of the series). In short, it runs like this: (§1)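 SYBR Green fluorescence (ex 485 nm, em 535 nm) reports parasite DNA after 72 h compound exposure of infected red cells at 0.3% parasitemia, 2.5% hematocrit; signal normalized to 0.29 uM artemisinin and vehicle wells.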

Another assay concerns 7G8. Described as above. Particulars: P. falciparum in erythrocytes, SYBR Green DNA, 72 h; series mostly up to 28.7 µM. Put shortly: as §1
In a further assay the test system is ATS189. The description is as above. Particulars: P. falciparum in erythrocytes, SYBR Green DNA, 72 h; series mostly up to 28.7 µM. Put shortly:
as §1

In the next assay the test system is CP185. The description is as above. As to conditions: P. falciparum in erythrocytes, SYBR Green DNA, 72 h; series mostly up to 28.7 µM. Put shortly:
as §1

The test system of the next assay is CP192. Described as above. Particulars: P. falciparum in erythrocytes, SYBR Green DNA, 72 h; series mostly up to 28.7 µM. Put shortly:
as §1

For another assay, the system named is CP201. Described as above. Particulars: P. falciparum in erythrocytes, SYBR Green DNA, 72 h; series mostly up to 28.7 µM. Put shortly: as §1
In a further assay the test system is CP238. The assay is described as above. Particulars: P. falciparum in erythrocytes, SYBR Green DNA, 72 h; series mostly up to 28.7 µM. In short, it runs like this:
as §1

Another assay concerns CP247. The assay is described as above. Particulars: P. falciparum in erythrocytes, SYBR Green DNA, 72 h; series mostly up to 28.7 µM. In short, it runs like this:
as §1

The test system of the next assay is CP252. The assay is described as above. As to conditions: P. falciparum in erythrocytes, SYBR Green DNA, 72 h; series mostly up to 28.7 µM. In short, it runs like this: as §1
The subject of the next assay is CP265. The assay is described as above. As to conditions: P. falciparum in erythrocytes, SYBR Green DNA, 72 h; series mostly up to 28.7 µM. In short, it runs like this:
as §1

The subject of the next assay is CP329. Described as above. As to conditions: P. falciparum in erythrocytes, SYBR Green DNA, 72 h; series mostly up to 28.7 µM. In short, it runs like this:
as §1

Another assay relates to HB3. The assay is described as above. Particulars: P. falciparum in erythrocytes, SYBR Green DNA, 72 h; series mostly up to 28.7 µM. In short, it runs like this: as §1
The next assay deals with PAD. Described as above. As to conditions: P. falciparum in erythrocytes, SYBR Green DNA, 72 h; series mostly up to 28.7 µM. Put shortly: as §1
The subject of another assay is SC27B. The description is as above. As to conditions: P. falciparum in erythrocytes, SYBR Green DNA, 72 h; series mostly up to 28.7 µM. Put shortly:
as §1

The next assay relates to W2. The description is as above. Particulars: P. falciparum in erythrocytes, SYBR Green DNA, 72 h; series mostly up to 28.7 µM. Put shortly: as §1
Assay [3] can be described thus: qHTS Assay for Identification of Small Molecule Antagonists for NFkB Signaling Pathway (AID 895; active means well fitted inhibition curve with a large enough effect in the signal ratio, with a control signal flat, not every such curve was filed as active; the % refers to the signal ratio; further: potency means the concentration at half of the fitted maximal effect). Put shortly: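 ME-180 NFkB-bla cells (beta-lactamase under NFkB response element), plated overnight, treated with compound then 10 pM TNF alpha (about EC50) for 5 hrs at 37 C. LiveBLAzer FRET read at 460/530 nm emission, 405 nm excitation.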
Assay [4] deals with Cytochrome P450 3A4 (Homo sapiens) (UniProt P08684). As to the kind of experiment: qHTS Assay for Inhibitors and Substrates of Cytochrome P450 3A4 (AID 884). Further: on the % scale 0 is the no-effect control and ±100 the full control effect; nearly all actives have a fitted effect of over 50% in size. In short, it runs like this:
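Luminescent readout of luciferin produced by CYP3A4 (20 nM) dealkylation of Luciferin-PPXE, 25 uM (its KM). NADPH-driven reaction ran 60 min at RT after 10 min compound preincubation; data scaled to 57 uM ketoconazole as 100% inhibition.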

In assay [5] the target is Cytochrome P450 2D6 (Homo sapiens) (UniProt P10635). Nature of the assay: qHTS Assay for Inhibitors and Substrates of Cytochrome P450 2D6 (AID 891).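 Further: luciferin methyl ether substrate demethylated by CYP2D6 with NADPH regeneration; on the % scale 0 is the no-effect control and ±100 the full control effect; nearly all actives have a fitted effect of over 60% in size.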 In short, it runs like this: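 Luminescent read-out of luciferin formed by 5 nM human CYP2D6 demethylating 30 uM Luciferin-ME EGE (Km level) over 60 min at room temperature after NADPH regeneration addition. Data normalized to full inhibition by 1.43 uM quinidine.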
Sequence of Cytochrome P450 2D6 (Homo sapiens) (P10635 whole entry, looked up): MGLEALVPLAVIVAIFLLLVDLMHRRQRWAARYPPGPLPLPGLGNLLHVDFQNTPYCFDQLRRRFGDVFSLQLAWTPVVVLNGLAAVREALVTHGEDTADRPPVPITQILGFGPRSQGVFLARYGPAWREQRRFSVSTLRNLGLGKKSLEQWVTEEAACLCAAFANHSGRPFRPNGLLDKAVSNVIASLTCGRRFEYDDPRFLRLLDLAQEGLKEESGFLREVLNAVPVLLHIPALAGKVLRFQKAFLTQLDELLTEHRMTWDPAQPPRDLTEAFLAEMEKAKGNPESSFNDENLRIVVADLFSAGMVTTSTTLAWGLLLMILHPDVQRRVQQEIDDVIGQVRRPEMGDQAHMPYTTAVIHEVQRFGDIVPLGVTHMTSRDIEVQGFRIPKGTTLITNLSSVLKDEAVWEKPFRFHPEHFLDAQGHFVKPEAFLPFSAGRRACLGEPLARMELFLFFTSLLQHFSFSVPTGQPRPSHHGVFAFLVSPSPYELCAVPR

Assay [6] deals with Muscarinic acetylcholine receptor M1 (Rattus norvegicus) (UniProt P08482). As to the kind of experiment: qHTS Assay for Antagonists of Acetylcholine Muscarinic M1 Receptor: Kinetic Measurement of Intracellular Calcium Response (AID 943).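 Further: Fluo-4 calcium signal as peak divided by basal fluorescence over 4 min; nearly all actives have a fitted effect of over 75% in size.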 In short, it runs like this: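 Quantitative HTS in CHO-M1 (rat receptor) cells: 10 min compound exposure ahead of 100 nM carbachol, Fluo-4 fluorescence followed 4 min, value expressed as peak-to-basal ratio.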
Sequence of Muscarinic acetylcholine receptor M1 (Rattus norvegicus) (P08482 whole entry, looked up): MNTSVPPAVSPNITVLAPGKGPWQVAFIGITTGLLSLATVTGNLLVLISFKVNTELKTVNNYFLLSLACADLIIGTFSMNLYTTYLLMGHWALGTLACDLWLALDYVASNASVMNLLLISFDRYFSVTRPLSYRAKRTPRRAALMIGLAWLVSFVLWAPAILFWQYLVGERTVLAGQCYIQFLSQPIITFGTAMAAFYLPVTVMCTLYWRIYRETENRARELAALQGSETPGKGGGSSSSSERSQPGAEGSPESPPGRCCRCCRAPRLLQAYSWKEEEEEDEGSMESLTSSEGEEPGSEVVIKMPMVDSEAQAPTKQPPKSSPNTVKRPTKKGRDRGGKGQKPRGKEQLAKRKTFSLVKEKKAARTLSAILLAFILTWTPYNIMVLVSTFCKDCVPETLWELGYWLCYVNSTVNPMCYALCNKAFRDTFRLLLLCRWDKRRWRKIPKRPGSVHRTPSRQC

Structures are written as SMILES. Results filed as inconclusive are left out. Unmarked numbers belong to inactive results. The source made the active and inactive calls. Unless noted, the call rests on the fitted dose curve; in most records, active means well fitted curve in the direction sought with a large enough effect; inconclusive means small, poorly fitted or top-dose-only effect, or another doubt; inactive means no such curve, though single readings can be large; an effect the other way counts as inactive or inconclusive.

Sequence of Cytochrome P450 3A4 (Homo sapiens) (P08684 whole entry, looked up): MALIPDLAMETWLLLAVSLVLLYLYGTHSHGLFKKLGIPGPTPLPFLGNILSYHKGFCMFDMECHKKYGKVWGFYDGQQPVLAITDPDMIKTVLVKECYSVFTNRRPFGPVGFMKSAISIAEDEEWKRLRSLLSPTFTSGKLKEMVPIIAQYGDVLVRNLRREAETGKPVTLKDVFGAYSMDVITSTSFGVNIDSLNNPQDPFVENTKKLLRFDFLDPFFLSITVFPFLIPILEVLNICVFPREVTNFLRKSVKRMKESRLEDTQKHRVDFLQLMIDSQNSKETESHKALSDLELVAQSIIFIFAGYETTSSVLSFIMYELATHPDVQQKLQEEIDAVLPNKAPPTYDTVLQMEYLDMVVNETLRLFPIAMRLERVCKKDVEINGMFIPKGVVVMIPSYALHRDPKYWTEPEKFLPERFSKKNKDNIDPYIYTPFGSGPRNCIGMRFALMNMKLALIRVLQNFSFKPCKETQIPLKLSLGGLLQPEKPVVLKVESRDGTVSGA

Take `C[N+]1(C)[C@@H]2CC(OC(=O)[C@@H](CO)c3ccccc3)C[C@@H]1[C@H]1O[C@H]12` (some centres not stated): the result in assay [1] was inactive. Besides, the figures for the activity, negative = inhibition in [2] (parasite line A) and in assay [2] (parasite line B) were 5.68% and -7.21%, respectively. Moreover, the Potency entry in the assay with 7G8, with ATS189, in the assay with CP185, in the assay on CP192, in the assay on CP201 and with CP238 was “inactive” throughout. Also, the Potency entry in the assay on CP247, with CP252, in the assay on CP265, in the assay with CP329, in the assay on HB3 and in the assay with PAD was “inactive” in each case. For the same compound, the Potency entry in the assay on SC27B and in the assay on W2 was “inactive” each time.
With `NC(=S)NCCC[C@@H](N)C(=O)O`, the Potency entry in assay [3] is “inactive”.
For `O=[N+]([O-])c1ccc(CSc2ncnc3c2ncn3[C@@H]2O[C@@H](CO)[C@@H](O)[C@H]2O)cc1`, the Potency result in assay [4] and in assay [3] was “inactive” throughout.
As to `O=C1OC(=O)[C@@H]2[C@@H]1[C@@H]1CC[C@H]2O1`, the Potency entry in [5] is “inactive”.
On to `CC(=O)N1CCN(c2ccc(OC[C@@H]3CO[C@@](Cn4ccnc4)(c4ccc(Cl)cc4Cl)O3)cc2)CC1`, for which the compound was called inactive in assay [1]. The activity, negative = inhibition in [2] (parasite line A) was -14.8%; in assay [2] (parasite line B), -14.2%. In addition, the Potency in the assay on 7G8 is 11.2 µM (active). The Potency entry with ATS189, with CP185, in the assay with CP192, in the assay with CP201, in the assay on CP238 and in the assay with CP247 was “inactive” each time. Also, the Potency result in the assay with CP252, with CP265, in the assay with CP329, in the assay on HB3, in the assay with PAD and with SC27B was “inactive” throughout. In addition, the Potency entry in the assay on W2 was “inactive”.
On to `CNC(=O)[C@@H]1O[C@@H](n2cnc3c(NCc4ccc(N)cc4)ncnc32)[C@@H](O)[C@H]1O`, for which the Potency in assay [3] was 12.6 µM (active). Moreover, the Potency entry in assay [6] is “inactive”.
Turning to `O=C(O)CCCC[C@H]1CCSS1`, in assay [3], the Potency entry was “inactive”.
For the compound `N[C@H](COP(=O)(O)O)C(=O)O`, the Potency entry (in assay [5]; in the assay on 7G8; in the assay with ATS189; with CP185; with CP192; in the assay on CP201) was “inactive” throughout. The Potency result in the assay with CP238, with CP247, in the assay on CP252, with CP265, with CP329 and in the assay on HB3 was “inactive” each time. Also, the Potency result in the assay with PAD, in the assay on SC27B and in the assay on W2 was “inactive” in each case. Besides, in assay [1], the outcome was inactive. Moreover, the values for the activity, negative = inhibition in assay [2] (parasite line A) and in assay [2] (parasite line B) were 15.2% and 6.94%, respectively.
Consider `CN1C[C@@H](O)[C@@H](O)[C@@H](O)[C@@H]1CO`, for which, in assay [5], the Potency result is “inactive”.
Same read-out and setting: the entry for `C#C[C@H](N)CCC(=O)O` is “inactive”.
`OC[C@@H]1NC[C@@H](O)[C@H]1O`: in assay [3], the Potency entry is “inactive”.
As for `N[C@H](CCC(=O)NCS(=O)(=O)O)C(=O)O`, the Potency entry in assay [6] was “inactive”.
Take `NC(=O)C1=CN([C@@H]2O[C@@H](COP(=O)(O)OP(=O)(O)OC[C@@H]3O[C@H](n4cnc5c(N)ncnc54)[C@@H](OP(=O)(O)O)[C@@H]3O)[C@H](O)[C@@H]2O)C=CC1`: in assay [3], the Potency result is “inactive”.
Regarding `N[C@@H](C(=O)O)[C@@H]1C[C@H]1C(=O)O`, the Potency result in [5] was “inactive”.
Consider `Nc1nc(Nc2ccccc2)nc2c1ncn2[C@@H]1O[C@@H](CO)[C@H](O)[C@@H]1O`, for which the Potency result in assay [6] is “inactive”.
Take `C[C@@H]1O[C@@H](n2cc(F)c(=O)[nH]c2=O)[C@H](O)[C@@H]1O`: the Potency entry in assay [3] is “inactive”.
